# Data taken from PMC7862700, “An all-to-all approach to the identification of sequence-specific readers for epigenetic DNA modifications on cytosine”.
# Experiments:
# Assay in all cases: DAPPL (digital affinity profiling via proximity ligation, sequencing); 10 mM Tris-HCl pH 7.5, 50 mM NaCl, 1 mM DTT, 4% glycerol, room temperature, 30 min; GST-TFs on glutathione beads, 16-mer random dsDNA library, 0.1% formaldehyde crosslink after washing; high values mean tight binding
# FEV = target: T1, FEV (Homo sapiens, UniProt Q99581 1-238); conditions: protein: recombinant; tags: N-terminal GST; dsDNA, one strand shown
# T1 sequence: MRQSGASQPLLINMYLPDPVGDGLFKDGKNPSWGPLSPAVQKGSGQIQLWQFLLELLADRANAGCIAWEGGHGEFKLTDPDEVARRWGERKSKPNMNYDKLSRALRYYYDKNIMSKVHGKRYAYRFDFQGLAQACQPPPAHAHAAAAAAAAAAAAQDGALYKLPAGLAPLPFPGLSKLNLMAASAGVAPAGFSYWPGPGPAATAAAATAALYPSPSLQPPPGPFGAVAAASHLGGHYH
# How it was run: (§1)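 Binding signal is each hexamer's read frequency for a factor divided by its frequency in the tag-only sample. The factors were GST-fused human transcription factors from yeast, captured on glutathione beads, DNA-barcoded and pooled with that sample. Pools were incubated with 200 nmole of a random double-stranded 16-mer DNA library in Tris/NaCl/DTT/glycerol buffer at room temperature for 30 min, then washed, crosslinked with 0.1% formaldehyde, proximity-ligated with BsaI/T4 ligase (1 h, 37 °C), PCR-amplified and sequenced on an Illumina NextSeq500.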
# ETV5 = ETV5 (Homo sapiens, UniProt P41161 1-510); conditions: protein: recombinant; tags: N-terminal GST; dsDNA, one strand shown
# Chain of ETV5 (P41161 whole entry): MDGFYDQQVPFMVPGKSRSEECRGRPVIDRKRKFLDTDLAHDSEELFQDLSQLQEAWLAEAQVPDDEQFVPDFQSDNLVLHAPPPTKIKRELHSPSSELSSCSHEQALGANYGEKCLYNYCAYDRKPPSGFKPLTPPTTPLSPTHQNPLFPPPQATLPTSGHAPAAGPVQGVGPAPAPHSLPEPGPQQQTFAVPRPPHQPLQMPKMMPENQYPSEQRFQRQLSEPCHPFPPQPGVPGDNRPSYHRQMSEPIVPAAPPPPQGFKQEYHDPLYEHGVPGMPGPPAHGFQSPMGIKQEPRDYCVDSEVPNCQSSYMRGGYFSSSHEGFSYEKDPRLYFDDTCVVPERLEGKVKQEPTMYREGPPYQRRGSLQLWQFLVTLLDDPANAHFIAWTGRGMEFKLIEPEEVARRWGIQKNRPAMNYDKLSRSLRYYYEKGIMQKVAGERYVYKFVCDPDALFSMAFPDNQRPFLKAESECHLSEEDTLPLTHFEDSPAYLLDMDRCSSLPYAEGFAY
# How it was run: as §1
# HSF1 = HSF1 (Homo sapiens, UniProt Q00613 1-529); conditions: protein: recombinant; tags: N-terminal GST; chain copies: 3; dsDNA, one strand shown
# Chain of HSF1 (Q00613 whole entry): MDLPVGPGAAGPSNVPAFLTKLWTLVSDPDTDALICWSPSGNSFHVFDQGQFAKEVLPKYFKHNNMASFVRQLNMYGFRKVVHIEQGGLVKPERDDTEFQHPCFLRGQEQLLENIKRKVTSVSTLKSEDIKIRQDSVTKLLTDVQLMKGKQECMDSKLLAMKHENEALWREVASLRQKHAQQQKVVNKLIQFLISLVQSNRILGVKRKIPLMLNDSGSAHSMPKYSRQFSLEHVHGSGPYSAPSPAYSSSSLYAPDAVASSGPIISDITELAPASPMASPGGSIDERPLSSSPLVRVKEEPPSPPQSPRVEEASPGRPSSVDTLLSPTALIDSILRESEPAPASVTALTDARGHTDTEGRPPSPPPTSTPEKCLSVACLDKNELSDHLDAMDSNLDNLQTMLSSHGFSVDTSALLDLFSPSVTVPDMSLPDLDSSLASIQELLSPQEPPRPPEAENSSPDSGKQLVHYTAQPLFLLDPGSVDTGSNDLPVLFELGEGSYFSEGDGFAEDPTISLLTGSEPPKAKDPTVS
# How it was run: as §1
# SPIC = target: T2, SPIC (Homo sapiens, UniProt Q8N5J4 1-248); conditions: protein: recombinant; tags: N-terminal GST; dsDNA, one strand shown
# T2 sequence: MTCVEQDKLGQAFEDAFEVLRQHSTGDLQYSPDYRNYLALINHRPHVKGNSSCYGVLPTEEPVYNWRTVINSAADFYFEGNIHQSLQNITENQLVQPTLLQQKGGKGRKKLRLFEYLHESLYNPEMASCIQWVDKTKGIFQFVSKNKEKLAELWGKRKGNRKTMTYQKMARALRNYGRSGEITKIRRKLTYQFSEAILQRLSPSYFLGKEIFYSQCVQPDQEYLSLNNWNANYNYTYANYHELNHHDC
# How it was run: as §1
# ELF4 = ELF4 (Homo sapiens, UniProt Q99607 1-663); conditions: protein: recombinant; tags: N-terminal GST; dsDNA, one strand shown
# Chain of ELF4 (Q99607 whole entry): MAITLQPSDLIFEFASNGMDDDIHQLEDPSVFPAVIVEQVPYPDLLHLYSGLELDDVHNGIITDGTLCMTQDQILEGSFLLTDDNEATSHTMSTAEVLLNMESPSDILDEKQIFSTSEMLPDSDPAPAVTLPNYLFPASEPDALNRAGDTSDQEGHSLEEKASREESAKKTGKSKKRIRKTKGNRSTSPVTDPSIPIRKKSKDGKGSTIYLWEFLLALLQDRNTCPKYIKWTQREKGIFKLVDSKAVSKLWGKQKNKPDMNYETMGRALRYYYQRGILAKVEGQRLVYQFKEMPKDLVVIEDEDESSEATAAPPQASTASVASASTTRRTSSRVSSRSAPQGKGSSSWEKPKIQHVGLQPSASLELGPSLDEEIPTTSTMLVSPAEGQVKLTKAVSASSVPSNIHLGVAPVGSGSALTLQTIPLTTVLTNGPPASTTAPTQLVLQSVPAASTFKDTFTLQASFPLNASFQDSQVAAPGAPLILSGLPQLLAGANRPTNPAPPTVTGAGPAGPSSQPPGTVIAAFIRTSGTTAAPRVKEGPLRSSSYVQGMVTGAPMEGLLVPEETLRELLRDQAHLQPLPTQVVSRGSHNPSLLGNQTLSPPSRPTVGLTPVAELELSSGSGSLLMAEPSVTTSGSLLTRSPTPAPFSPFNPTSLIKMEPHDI
# How it was run: as §1
# ELK4 = target: T3, ELK4 (Homo sapiens, UniProt P28324-2 1-405); conditions: protein: recombinant; tags: N-terminal GST; dsDNA, one strand shown
# T3 sequence: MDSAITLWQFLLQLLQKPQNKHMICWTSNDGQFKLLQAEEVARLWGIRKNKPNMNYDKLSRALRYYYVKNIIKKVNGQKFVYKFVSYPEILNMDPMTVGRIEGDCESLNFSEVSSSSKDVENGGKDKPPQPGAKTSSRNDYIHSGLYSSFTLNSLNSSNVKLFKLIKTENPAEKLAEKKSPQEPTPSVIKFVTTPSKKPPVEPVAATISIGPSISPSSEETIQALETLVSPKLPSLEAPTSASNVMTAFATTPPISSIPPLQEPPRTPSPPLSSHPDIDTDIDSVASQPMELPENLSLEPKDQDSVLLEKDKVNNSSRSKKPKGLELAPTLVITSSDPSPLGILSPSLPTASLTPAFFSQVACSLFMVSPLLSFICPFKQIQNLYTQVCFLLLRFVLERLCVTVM
# How it was run: as §1
# ETV2 = target: T4, ETV2 (Homo sapiens, UniProt O00321 1-342); conditions: protein: recombinant; tags: N-terminal GST; dsDNA, one strand shown
# T4 sequence: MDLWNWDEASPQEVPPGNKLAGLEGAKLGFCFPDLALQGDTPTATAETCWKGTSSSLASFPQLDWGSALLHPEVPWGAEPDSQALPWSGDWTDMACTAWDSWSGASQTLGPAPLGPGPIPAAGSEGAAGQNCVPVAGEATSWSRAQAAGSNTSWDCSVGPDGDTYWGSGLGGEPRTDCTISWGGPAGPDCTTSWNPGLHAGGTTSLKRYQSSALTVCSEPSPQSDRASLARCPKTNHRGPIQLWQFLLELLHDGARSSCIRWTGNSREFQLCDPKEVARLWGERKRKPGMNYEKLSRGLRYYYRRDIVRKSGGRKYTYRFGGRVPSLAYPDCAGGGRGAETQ
# How it was run: as §1
# ELF3 = target: T5, ELF3 (Homo sapiens, UniProt P78545 1-371); conditions: protein: recombinant; tags: N-terminal GST; dsDNA, one strand shown
# T5 sequence: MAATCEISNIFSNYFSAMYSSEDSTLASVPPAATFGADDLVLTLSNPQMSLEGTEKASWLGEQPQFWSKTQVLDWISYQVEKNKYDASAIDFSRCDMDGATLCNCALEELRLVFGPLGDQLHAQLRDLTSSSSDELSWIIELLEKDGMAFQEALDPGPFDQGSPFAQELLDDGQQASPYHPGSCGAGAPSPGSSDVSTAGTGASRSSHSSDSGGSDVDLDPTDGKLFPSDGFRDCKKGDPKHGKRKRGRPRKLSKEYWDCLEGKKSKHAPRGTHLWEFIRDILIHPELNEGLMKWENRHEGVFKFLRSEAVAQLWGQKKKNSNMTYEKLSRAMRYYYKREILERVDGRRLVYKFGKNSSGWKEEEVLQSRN
# How it was run: as §1
# CRX = CRX (Homo sapiens, UniProt O43186 1-299); conditions: protein: recombinant; tags: N-terminal GST; dsDNA, one strand shown
# Chain of CRX (O43186 whole entry): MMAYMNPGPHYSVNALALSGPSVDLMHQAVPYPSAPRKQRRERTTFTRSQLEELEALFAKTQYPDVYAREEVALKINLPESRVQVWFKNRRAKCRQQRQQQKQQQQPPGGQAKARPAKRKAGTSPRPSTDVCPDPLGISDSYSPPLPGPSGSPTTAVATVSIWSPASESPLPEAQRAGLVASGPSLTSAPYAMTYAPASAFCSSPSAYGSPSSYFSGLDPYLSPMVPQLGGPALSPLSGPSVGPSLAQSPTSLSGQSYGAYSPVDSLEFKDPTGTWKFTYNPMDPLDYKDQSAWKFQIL
# How it was run: as §1
# ETV1 = ETV1 (Homo sapiens, UniProt P50549 1-477); conditions: protein: recombinant; tags: N-terminal GST; dsDNA, one strand shown
# Chain of ETV1 (P50549 whole entry): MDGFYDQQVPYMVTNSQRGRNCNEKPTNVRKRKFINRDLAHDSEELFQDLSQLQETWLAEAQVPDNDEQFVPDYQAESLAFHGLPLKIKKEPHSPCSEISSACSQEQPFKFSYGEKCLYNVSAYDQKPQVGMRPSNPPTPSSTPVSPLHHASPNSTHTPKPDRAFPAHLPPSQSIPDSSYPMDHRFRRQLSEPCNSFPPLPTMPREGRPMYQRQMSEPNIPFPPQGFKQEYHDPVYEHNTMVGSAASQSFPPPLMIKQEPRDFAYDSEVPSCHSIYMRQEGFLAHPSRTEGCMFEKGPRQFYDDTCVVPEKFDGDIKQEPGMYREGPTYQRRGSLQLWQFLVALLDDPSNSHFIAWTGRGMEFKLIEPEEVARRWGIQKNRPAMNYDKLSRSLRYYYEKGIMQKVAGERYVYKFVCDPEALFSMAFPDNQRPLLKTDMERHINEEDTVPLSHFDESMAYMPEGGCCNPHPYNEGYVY
# How it was run: as §1
# ERF = target: T6, ERF (Homo sapiens, UniProt P50548 1-548); conditions: protein: recombinant; tags: N-terminal GST; dsDNA, one strand shown
# T6 sequence: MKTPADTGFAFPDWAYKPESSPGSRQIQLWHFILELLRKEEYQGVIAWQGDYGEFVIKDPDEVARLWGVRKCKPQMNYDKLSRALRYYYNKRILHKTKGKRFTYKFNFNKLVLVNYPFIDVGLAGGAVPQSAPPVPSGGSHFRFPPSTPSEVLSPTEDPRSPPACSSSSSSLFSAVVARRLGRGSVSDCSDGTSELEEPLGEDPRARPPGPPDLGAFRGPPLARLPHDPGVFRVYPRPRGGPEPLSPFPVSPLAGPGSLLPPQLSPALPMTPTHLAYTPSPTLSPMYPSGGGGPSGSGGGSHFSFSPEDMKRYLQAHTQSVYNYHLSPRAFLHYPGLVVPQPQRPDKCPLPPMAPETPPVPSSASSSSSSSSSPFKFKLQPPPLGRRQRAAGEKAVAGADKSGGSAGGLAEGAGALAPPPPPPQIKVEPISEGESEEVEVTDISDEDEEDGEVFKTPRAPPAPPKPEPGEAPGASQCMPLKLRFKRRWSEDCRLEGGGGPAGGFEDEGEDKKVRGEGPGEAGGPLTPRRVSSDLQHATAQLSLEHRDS
# How it was run: as §1
# ETV3L = target: T7, ETV3L (Homo sapiens, UniProt Q6ZN32 1-361); conditions: protein: recombinant; tags: N-terminal GST; dsDNA, one strand shown
# T7 sequence: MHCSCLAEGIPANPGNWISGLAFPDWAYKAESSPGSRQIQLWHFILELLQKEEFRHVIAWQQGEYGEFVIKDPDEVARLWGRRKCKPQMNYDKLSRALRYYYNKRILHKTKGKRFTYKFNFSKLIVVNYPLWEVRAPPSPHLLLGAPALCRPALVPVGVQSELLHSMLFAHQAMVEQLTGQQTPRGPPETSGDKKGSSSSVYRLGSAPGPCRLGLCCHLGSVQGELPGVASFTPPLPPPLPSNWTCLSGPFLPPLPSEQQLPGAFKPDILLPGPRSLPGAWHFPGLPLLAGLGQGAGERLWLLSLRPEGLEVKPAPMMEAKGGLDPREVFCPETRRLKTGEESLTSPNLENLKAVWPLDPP
# How it was run: as §1
# ETS2 = target: T8, ETS2 (Homo sapiens, UniProt P15036 1-469); conditions: protein: recombinant; tags: N-terminal GST; dsDNA, one strand shown
# T8 sequence: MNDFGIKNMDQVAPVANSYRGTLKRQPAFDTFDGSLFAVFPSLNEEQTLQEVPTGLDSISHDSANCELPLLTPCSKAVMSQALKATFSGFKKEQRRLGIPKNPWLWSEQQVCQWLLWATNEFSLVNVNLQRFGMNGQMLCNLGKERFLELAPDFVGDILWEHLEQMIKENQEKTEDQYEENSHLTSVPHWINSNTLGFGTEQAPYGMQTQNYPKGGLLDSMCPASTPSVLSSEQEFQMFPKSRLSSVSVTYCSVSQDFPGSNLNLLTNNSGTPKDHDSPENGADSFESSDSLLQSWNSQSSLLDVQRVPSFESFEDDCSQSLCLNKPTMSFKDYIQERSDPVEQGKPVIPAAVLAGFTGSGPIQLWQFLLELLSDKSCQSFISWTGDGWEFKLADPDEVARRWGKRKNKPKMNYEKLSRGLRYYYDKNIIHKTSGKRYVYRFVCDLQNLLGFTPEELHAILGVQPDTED
# How it was run: as §1
# SPDEF = target: T9, SPDEF (Homo sapiens, UniProt O95238 1-335); conditions: protein: recombinant; tags: N-terminal GST; dsDNA, one strand shown
# T9 sequence: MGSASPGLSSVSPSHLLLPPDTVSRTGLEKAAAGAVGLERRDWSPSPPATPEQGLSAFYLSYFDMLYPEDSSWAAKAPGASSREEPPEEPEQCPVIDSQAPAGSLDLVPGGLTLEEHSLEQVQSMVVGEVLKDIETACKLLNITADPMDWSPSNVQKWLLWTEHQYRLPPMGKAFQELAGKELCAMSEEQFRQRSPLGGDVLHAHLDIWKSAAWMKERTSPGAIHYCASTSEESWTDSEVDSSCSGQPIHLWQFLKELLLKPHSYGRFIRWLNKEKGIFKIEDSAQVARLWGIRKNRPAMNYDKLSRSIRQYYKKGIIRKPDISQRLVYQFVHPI
# How it was run: as §1
# ETV7 = target: T10, ETV7 (Homo sapiens, UniProt Q9Y603 1-341); conditions: protein: recombinant; tags: N-terminal GST; dsDNA, one strand shown
# T10 sequence: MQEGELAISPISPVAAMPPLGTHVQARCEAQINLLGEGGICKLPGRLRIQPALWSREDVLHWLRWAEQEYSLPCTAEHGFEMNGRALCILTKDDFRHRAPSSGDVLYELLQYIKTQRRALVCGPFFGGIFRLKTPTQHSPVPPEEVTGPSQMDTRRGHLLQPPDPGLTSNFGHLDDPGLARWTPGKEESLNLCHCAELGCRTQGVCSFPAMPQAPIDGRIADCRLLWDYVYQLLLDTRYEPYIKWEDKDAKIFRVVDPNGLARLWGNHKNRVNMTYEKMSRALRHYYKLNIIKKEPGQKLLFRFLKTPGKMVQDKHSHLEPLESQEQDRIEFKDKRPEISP
# How it was run: as §1
# ELF5 = target: T11, ELF5 (Homo sapiens, UniProt Q9UKW6-2 1-255); conditions: protein: recombinant; tags: N-terminal GST; dsDNA, one strand shown
# T11 sequence: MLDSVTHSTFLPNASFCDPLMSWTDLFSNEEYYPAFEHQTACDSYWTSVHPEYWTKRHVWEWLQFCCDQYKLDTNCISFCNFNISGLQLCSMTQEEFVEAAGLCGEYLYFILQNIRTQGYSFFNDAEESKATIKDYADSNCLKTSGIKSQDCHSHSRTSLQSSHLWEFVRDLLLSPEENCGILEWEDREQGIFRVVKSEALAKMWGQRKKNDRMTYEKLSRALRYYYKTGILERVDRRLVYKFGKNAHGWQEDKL
# How it was run: as §1
# ETV3 = target: T12, ETV3 (Homo sapiens, UniProt P41162-2 1-143); conditions: protein: recombinant; tags: N-terminal GST; dsDNA, one strand shown
# T12 sequence: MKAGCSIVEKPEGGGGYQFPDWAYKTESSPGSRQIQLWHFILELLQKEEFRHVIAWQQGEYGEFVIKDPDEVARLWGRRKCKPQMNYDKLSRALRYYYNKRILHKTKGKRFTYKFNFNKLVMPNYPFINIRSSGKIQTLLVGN
# How it was run: as §1
# ETV6 = ETV6 (Homo sapiens, UniProt P41212 1-452); conditions: protein: recombinant; tags: N-terminal GST; dsDNA, one strand shown
# Chain of ETV6 (P41212 whole entry): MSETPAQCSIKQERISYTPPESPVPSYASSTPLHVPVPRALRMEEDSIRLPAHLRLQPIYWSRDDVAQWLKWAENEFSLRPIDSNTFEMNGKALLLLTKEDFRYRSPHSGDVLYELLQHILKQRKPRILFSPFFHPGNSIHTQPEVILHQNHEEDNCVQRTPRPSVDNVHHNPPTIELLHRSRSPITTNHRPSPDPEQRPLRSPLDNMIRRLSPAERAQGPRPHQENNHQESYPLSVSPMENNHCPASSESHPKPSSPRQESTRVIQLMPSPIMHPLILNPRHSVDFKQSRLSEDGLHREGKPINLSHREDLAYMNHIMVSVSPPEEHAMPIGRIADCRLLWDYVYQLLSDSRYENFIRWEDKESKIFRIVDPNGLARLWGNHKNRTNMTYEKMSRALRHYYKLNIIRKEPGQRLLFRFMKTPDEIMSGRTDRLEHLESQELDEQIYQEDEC
# How it was run: as §1
sequence,measurement,setting,value
GCTATT,binding signal,FEV,"1.29 fold enrichment (6-mer frequency, TF over GST control)"
same,binding signal,ETV5,"1.3 fold enrichment (6-mer frequency, TF over GST control)"
same,binding signal,HSF1,"1.22 fold enrichment (6-mer frequency, TF over GST control)"
same,binding signal,SPIC,"1.38 fold enrichment (6-mer frequency, TF over GST control)"
same,binding signal,ELF4,"1.38 fold enrichment (6-mer frequency, TF over GST control)"
same,binding signal,ELK4,"1.56 fold enrichment (6-mer frequency, TF over GST control)"
same,binding signal,ETV2,"1.41 fold enrichment (6-mer frequency, TF over GST control)"
same,binding signal,ELF3,"1.45 fold enrichment (6-mer frequency, TF over GST control)"
same,binding signal,CRX,"1.38 fold enrichment (6-mer frequency, TF over GST control)"
same,binding signal,ETV1,"1.3 fold enrichment (6-mer frequency, TF over GST control)"
same,binding signal,ERF,"1.37 fold enrichment (6-mer frequency, TF over GST control)"
same,binding signal,ETV3L,"1.34 fold enrichment (6-mer frequency, TF over GST control)"
same,binding signal,ETS2,"1.25 fold enrichment (6-mer frequency, TF over GST control)"
same,binding signal,SPDEF,"1.2 fold enrichment (6-mer frequency, TF over GST control)"
same,binding signal,ETV7,"1.34 fold enrichment (6-mer frequency, TF over GST control)"
same,binding signal,ELF5,"1.33 fold enrichment (6-mer frequency, TF over GST control)"
same,binding signal,ETV3,"1.25 fold enrichment (6-mer frequency, TF over GST control)"
same,binding signal,ETV6,"1.35 fold enrichment (6-mer frequency, TF over GST control)"
